# From PubChem BioAssay (NCI)
# About 79,000 compounds went through this panel and 15% of them were active in at least one assay; those are over-represented in the sample as a whole. Values without a mark were called inactive. Activity calls are given as the source filed them. Rule as the data show it: active = growth inhibition above about 70%; inactive = the rest.
# How the values were obtained:
# [1] = NCI Yeast Anticancer Drug Screen. Data for the rad50 strain (AID 155);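 also: 0% = growth of vehicle-only cultures of the same strain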; conditions: S. cerevisiae rad50 strain growth inhibition, active compounds read high
# Procedure, shortened: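 Yeast carrying a defined DNA repair defect were exposed to test compounds, and growth was compared with vehicle-treated controls to give percent inhibition.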
# [2] = NCI Yeast Anticancer Drug Screen. Data for the mec2-1 strain (AID 157); conditions: S. cerevisiae mec2-1 strain, active compounds read high
# Procedure, shortened: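 Strain: mec2-1 (DNA repair/cell cycle alteration). Compound exposure, then growth measured; inhibition expressed relative to vehicle.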
# [3] = NCI Yeast Anticancer Drug Screen. Data for the sgs1 mgt1 strain (AID 161);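 also: 0% = growth of cultures given vehicle only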; conditions: S. cerevisiae sgs1 mgt1 strain, active compounds read high
# Procedure, shortened: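 Mutant yeast exposed to compound; growth scored against vehicle-only wells.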
# [4] = NCI Yeast Anticancer Drug Screen. Data for the cln2 rad14 strain (AID 165);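 also: 0% = growth equal to vehicle treated cultures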; conditions: S. cerevisiae cln2 rad14 strain, active compounds read high
# Procedure, shortened: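 Compounds are applied to the cln2 rad14 yeast strain, and growth is then compared with that of vehicle-treated cultures to give inhibition.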
# [5] = NCI Yeast Anticancer Drug Screen. Data for the bub3 strain (AID 167); conditions: S. cerevisiae bub3 mutant strain, active compounds read high
# Procedure, shortened: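 Compounds were applied to a genetically altered yeast strain carrying a cell-cycle control defect. Growth inhibition was scored against vehicle-treated controls.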
# [6] = NCI Yeast Anticancer Drug Screen. Data for the mlh1 rad18 strain (AID 175); conditions: S. cerevisiae mlh1 rad18 strain growth inhibition, active compounds read high
# Procedure, shortened: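 Read-out is yeast growth inhibition, calculated against vehicle-only controls. The compound was applied to a strain engineered with DNA damage repair alterations.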
# [7] = at 5.0 µM (retest, dose inferred, filed as 0.5)
# [8] = at 50.0 µM (retest, dose inferred, filed as 5.0)
Structure (SMILES),"growth inhibition [1, 7]","growth inhibition [1, 8]",growth inhibition ([1]; at 50.0 µM),"growth inhibition [2, 7]","growth inhibition [2, 8]",growth inhibition ([2]; at 50.0 µM),"growth inhibition [3, 7]","growth inhibition [3, 8]",growth inhibition ([3]; at 50.0 µM),"growth inhibition [4, 7]","growth inhibition [4, 8]",growth inhibition ([4]; at 50.0 µM),"growth inhibition [5, 7]","growth inhibition [5, 8]",growth inhibition ([5]; at 50.0 µM),"growth inhibition [6, 7]","growth inhibition [6, 8]",growth inhibition ([6]; at 50.0 µM)
CC/C(=N\NC(=S)SC)c1ccccn1,24%,96% (active),-13.7%,16%,96% (active),-5.4%,24%,96% (active),88.9% (active),24%,97% (active),88.7% (active),18%,96% (active),86.2% (active),25%,96% (active),87% (active)
CC(C)=CCC/C(=C/CC/C(C)=C/CCc1ccoc1)C(=O)O,-5%,20%,72.8% (active),3%,26%,44.1%,-9%,41%,59.4%,17%,73% (active),42.7%,-9%,64%,53%,2%,35%,62.3%
[O-][n+]1c(-c2ccccc2)c(Cl)c(-c2ccccc2)n1O,4%,75% (active),86.3% (active),0%,94% (active),97% (active),4%,92% (active),97.6% (active),0%,53%,92.7% (active),8%,96% (active),97.8% (active),4%,95% (active),97.5% (active)
O=C1/C(=C/c2cccc(O)c2)COc2ccccc21,21%,95% (active),93.8% (active),34%,98% (active),96.1% (active),63%,98% (active),96.2% (active),9%,95% (active),91.6% (active),58%,95% (active),95.8% (active),77% (active),97% (active),96.8% (active)
CCN(CC)CCCNc1cc(C)nc2c1ccc1c2ccc2c(NCCCN(CC)CC)cc(C)nc21,-4%,92% (active),61.9%,-2%,75% (active),97.8% (active),-1%,78% (active),65.8%,-7%,82% (active),73.7% (active),-4%,97% (active),96.7% (active),-4%,81% (active),94.2% (active)
CN(C)CCCNCC(=O)Nc1ccc(S(=O)(=O)c2ccc(NC(=O)CNCCCN(C)C)cc2)cc1,2%,92% (active),95.2% (active),-2%,97% (active),58.7%,-11%,95% (active),97.2% (active),7%,66%,78.1% (active),2%,89% (active),30.2%,3%,96% (active),90.2% (active)
Nc1ccc(O)c2c1C(=O)c1ccccc1C2O (stereo not given),-9%,96% (active),94.8% (active),4%,95% (active),78.9% (active),32%,97% (active),83.8% (active),-10%,78% (active),54.8%,19%,96% (active),81.5% (active),28%,98% (active),94.5% (active)
O=Cc1ccc2ccc3ccccc3c2c1,-8%,85% (active),85.9% (active),8%,66%,41.4%,6%,56%,79.1% (active),-19%,94% (active),21.2%,-27%,95% (active),70.8% (active),-7%,93% (active),84.9% (active)
CCOC(=O)C1=C(c2ccccc2)SC(c2ccccc2)N(C(C)C)C1=O (stereo not given),8%,67%,90.3% (active),13%,51%,88% (active),15%,81% (active),94.5% (active),12%,63%,83.6% (active),4%,68%,87.7% (active),9%,76% (active),88.1% (active)
CCCCCCCCCCCCCCCC(=O)N1CCOCC1,-4%,94% (active),31.4%,-5%,97% (active),31.8%,-4%,98% (active),-13.7%,1%,62%,-64.8%,-8%,98% (active),21.2%,17%,93% (active),28.1%
